For test [1], the target named is Tyrosine-protein kinase SYK (Homo sapiens) (UniProt P43405). The conditions noted are these: at 10 µM.
Test [2] deals with T1, Mitogen-activated protein kinase kinase kinase 7 (Homo sapiens) (UniProt O43318).
T1 sequence (whole entry): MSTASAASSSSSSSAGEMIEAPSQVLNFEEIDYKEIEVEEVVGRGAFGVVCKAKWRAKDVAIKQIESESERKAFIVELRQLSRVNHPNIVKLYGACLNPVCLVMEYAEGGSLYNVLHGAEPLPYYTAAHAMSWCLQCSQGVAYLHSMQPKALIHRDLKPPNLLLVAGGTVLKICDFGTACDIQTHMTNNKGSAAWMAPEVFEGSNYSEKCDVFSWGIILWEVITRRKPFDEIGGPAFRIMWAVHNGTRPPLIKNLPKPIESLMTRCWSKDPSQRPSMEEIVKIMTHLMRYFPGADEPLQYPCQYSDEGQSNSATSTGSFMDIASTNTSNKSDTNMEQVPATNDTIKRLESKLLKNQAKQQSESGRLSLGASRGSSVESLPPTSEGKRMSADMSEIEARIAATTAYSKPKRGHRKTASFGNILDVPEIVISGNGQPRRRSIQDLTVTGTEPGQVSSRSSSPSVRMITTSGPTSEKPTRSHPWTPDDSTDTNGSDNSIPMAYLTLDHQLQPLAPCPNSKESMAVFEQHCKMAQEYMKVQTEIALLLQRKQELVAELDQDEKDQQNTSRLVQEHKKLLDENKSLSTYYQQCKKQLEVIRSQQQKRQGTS
The settings on record: at 1 µM.

For test [3], the target named is T1, Mitogen-activated protein kinase kinase kinase 7 (Homo sapiens). The conditions noted are these: at 10 µM.
The target of test [4] is T2, Serine/threonine-protein kinase TAO1 (Homo sapiens) (UniProt Q7L7X3).
T2 sequence (whole entry): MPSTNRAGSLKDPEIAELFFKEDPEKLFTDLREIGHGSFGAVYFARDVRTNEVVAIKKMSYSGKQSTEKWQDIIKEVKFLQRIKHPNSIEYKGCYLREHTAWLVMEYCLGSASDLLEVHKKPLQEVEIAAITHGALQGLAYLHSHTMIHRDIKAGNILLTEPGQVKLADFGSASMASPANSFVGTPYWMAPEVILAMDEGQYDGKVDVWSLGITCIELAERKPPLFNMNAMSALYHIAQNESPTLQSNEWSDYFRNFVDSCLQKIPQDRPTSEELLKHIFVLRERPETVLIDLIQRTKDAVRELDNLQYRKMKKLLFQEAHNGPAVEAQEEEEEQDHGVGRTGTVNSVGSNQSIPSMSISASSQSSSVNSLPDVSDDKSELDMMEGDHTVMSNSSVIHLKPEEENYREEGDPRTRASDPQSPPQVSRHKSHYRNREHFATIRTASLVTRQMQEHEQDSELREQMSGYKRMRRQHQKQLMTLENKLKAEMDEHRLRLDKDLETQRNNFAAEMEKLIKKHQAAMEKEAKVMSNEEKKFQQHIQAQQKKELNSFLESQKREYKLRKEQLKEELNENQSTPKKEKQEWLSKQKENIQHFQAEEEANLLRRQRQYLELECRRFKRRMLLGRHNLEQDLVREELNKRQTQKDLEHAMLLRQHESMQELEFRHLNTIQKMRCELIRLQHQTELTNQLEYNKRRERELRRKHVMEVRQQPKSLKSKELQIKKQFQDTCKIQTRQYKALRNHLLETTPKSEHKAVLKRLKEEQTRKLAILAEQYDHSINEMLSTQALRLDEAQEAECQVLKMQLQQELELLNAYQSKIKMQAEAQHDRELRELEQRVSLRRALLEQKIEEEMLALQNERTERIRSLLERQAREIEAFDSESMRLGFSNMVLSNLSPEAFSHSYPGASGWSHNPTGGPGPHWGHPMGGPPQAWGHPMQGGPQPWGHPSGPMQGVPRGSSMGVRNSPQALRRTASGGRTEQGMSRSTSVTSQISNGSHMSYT
The conditions noted are these: at 1 µM.

For test [5], the target named is T2, Serine/threonine-protein kinase TAO1 (Homo sapiens). The settings on record: at 10 µM.
Test [6] has as its target T3, Serine/threonine-protein kinase TAO2 (Homo sapiens) (UniProt Q9UL54).
T3 sequence (whole entry): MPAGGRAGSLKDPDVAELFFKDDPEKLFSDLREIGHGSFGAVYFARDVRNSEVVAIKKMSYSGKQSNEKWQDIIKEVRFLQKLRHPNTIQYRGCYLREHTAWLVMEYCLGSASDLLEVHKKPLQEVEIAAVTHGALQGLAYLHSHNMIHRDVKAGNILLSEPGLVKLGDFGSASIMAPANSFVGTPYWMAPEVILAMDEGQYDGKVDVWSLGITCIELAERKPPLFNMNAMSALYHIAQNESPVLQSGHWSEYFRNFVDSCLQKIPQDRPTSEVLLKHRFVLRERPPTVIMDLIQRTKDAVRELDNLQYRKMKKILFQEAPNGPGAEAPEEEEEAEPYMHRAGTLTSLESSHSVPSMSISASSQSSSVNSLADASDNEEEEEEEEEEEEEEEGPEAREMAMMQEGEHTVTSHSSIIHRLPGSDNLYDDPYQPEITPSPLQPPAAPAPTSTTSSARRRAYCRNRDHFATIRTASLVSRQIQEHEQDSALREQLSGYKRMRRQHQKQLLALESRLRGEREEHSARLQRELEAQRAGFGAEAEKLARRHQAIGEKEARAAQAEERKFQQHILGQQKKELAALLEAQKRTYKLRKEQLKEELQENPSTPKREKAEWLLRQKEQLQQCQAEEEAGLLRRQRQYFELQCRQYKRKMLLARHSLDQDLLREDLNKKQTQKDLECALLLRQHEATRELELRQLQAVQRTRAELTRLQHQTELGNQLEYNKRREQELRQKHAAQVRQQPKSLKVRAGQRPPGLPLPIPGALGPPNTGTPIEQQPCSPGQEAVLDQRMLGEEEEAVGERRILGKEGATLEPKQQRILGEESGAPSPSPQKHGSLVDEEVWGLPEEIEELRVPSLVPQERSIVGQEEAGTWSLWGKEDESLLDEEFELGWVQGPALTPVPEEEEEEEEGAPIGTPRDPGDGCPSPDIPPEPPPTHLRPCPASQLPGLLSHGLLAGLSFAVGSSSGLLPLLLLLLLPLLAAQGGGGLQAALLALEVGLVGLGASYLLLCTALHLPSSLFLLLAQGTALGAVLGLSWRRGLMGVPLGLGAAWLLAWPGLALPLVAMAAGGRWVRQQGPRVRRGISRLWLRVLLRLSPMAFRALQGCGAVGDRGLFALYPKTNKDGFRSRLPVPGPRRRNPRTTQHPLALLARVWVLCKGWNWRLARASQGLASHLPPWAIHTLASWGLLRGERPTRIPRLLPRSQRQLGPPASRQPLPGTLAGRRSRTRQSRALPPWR
The settings on record: at 1 µM.

For test [7], the target named is T3, Serine/threonine-protein kinase TAO2 (Homo sapiens). The settings on record: at 10 µM.
In test [8] the target is T4, Serine/threonine-protein kinase TAO3 (Homo sapiens) (UniProt Q9H2K8).
T4 sequence (whole entry): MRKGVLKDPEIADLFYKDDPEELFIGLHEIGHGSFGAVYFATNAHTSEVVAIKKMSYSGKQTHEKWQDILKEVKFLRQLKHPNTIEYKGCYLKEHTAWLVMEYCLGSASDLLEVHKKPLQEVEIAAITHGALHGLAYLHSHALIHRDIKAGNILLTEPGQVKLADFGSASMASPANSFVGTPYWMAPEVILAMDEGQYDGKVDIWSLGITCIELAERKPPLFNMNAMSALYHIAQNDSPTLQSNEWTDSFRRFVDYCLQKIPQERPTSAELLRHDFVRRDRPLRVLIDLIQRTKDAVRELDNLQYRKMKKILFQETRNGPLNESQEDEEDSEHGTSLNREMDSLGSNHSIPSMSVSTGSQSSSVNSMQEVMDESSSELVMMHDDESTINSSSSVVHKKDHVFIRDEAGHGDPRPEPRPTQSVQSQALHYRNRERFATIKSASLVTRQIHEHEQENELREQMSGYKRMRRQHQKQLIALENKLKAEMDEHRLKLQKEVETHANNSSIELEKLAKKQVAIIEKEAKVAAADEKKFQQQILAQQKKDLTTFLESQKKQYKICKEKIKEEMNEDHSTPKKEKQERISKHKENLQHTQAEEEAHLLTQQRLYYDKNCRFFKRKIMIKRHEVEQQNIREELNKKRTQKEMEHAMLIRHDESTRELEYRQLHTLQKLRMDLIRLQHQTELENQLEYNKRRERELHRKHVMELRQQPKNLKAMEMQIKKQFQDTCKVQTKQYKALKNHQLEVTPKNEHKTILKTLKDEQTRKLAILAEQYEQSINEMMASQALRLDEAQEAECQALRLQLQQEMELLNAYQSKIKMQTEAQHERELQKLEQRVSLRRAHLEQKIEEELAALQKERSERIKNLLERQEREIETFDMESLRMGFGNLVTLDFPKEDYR
The settings on record: at 1 µM.

The target of test [9] is T4, Serine/threonine-protein kinase TAO3 (Homo sapiens). The settings on record: at 10 µM.
For test [10], the target named is T5, Serine/threonine-protein kinase TBK1 (Homo sapiens) (UniProt Q9UHD2).
T5 sequence (whole entry): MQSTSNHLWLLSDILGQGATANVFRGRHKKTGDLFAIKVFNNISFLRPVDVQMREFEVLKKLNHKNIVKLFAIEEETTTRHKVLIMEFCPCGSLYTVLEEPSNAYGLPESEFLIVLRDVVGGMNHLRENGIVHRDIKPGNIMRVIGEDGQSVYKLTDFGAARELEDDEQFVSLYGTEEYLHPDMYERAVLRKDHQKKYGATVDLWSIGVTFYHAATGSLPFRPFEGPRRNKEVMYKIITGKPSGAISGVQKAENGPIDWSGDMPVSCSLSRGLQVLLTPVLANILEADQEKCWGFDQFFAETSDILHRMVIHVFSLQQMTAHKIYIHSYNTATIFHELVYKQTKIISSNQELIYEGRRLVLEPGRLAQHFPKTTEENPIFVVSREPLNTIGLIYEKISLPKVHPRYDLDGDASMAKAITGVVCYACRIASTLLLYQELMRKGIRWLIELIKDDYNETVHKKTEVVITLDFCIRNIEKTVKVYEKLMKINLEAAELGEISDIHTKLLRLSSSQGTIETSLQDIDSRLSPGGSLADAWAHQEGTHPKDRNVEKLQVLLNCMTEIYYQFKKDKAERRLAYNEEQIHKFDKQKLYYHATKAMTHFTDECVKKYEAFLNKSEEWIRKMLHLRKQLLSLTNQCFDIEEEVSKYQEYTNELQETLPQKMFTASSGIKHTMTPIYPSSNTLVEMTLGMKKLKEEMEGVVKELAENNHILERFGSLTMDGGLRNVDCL
The settings on record: at 1 µM.

The structures appear in SMILES notation.

As to `O=c1c2ccccc2[nH]c(=S)n1CCN1CCC(=C(c2ccc(F)cc2)c2ccc(F)cc2)CC1`, the residual activity is 68% in test [1]; 97% in test [2]; 83% in [3]; 109% in [4]; 88% in test [5]; 107% in [6]. Further, the residual activity was 79% in test [7], 109% in [8], 86% in test [9] and 91% in test [10].

The values are drawn from ChEMBL document CHEMBL2218924, “A broad activity screen in support of a chemogenomic map for kinase signalling research and drug discovery” (Biochem J, 2013).
